# A number with no mark means an inactive call.
# Tested on: Vero E6 infected with SARS-CoV-2
# Test: inhibition of SARS-CoV-2 cytopathic effect; higher = more antiviral protection, active = above 15
# Conditions: 1 nM; 48 h
row,SMILES,inhibition of SARS-CoV-2 cytopathic effect [%]
1,C[C@]1(O)C[C@@H](c2nc(-c3ccc4ccc(-c5ccccc5)nc4c3)c3c(N)nccn32)C1 [linsitinib],1.22
2,CC/C(=C(/CC)c1ccc(OP(=O)(O)O)cc1)c1ccc(OP(=O)(O)O)cc1 [fosfestrol],-0.34
3,C=C[C@@](C)(/C=C/c1ccc(O)cc1)CCC=C(C)C [bakuchiol],1.64
4,CC(C)[N+](C)(CCC(C(N)=O)(c1ccccc1)c1ccccc1)C(C)C [isopropamide-iodide],1.15
5,CN(C)CCc1c[nH]c2ccc(Cn3cncn3)cc12 [rizatriptan],-0.4
6,Cc1cc(Nc2ncc(Cl)c(Nc3ccccc3S(=O)(=O)C(C)C)n2)c(OC(C)C)cc1C1CCNCC1 [ceritinib],-0.41
7,CCCCCCCCCC(=O)OCCN1CCN(CCCN2c3ccccc3Sc3ccc(C(F)(F)F)cc32)CC1 [fluphenazine-decanoate],-6.37
8,Clc1ccc2c(NCCNc3ccnc4cc(Cl)ccc34)ccnc2c1,-2.64
9,CC(O)(C(=O)Nc1ccc(S(=O)(=O)c2ccccc2)cc1)C(F)(F)F (configuration not stated),1.63
10,Cn1c(=O)c2c(ncn2CC2OCCO2)n(C)c1=O [doxofylline],-0.49
11,CN1C[C@@H]2CN(c3ccc(-c4ccccc4)nn3)C[C@@H]2C1,1.02
12,CSCC1CN(/N=C/c2ccc([N+](=O)[O-])o2)C(=O)O1 (configuration not stated) [inimur],-1.14

# — the supplement of paper PMC13380429
